Laboratory results from PubChem BioAssay.

test system: Plasmodium falciparum Sir2 (PF13_0152, Sir2A); test: pfSir2 binders on small-molecule microarrays, primary screen, biochemical, small-molecule microarray, 635 nm fluorescence (AID 1098); conditions: small-molecule microarray binding, fluorescence 635 nm; higher = more signal;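 further: score merges spot fluorescence intensity with its signal-to-noise ratio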

Structure (SMILES)	composite z-score
CCOC(=O)C1=CCC(c2ccc(C)cc2)N(S(=O)(=O)c2ccc(C)cc2)C1 (stereo not given)	0.751
CN(C)CCCNC(=O)[C@@]1(c2ccc([N+](=O)[O-])cc2)CC(=O)N(C2CCCCC2)[C@@H]1c1ccc(CO)cc1	0.762
CC(=O)N1Cc2ccccc2C[C@@]2(COC(c3ccc(OCCCO)cc3)=N2)C1=O	1.32
COCCOC(=O)N1C(=O)[C@@]2(c3cc(C#CC4=CCCCC4)ccc31)[C@H](C(=O)Nc1nc3ccccc3s1)[C@H]1C(=O)O[C@H](c3ccccc3)[C@H](c3ccccc3)N1[C@@H]2c1ccc(OCCO)cc1	0.687
C=CC[C@]1(C(=O)N2CCCCC2)N=C(c2ccc(OCCCO)cc2)O[C@H]1c1ccccc1	1.25
O=C1NCC(=O)N2[C@@H]1C[C@@H](C(=O)O)[C@H]2c1cccc(OCCO)c1	2.28
O=C1O[C@H](c2ccccc2)[C@H](c2ccccc2)N2[C@H]1[C@@H](C(=O)O)[C@]1(C(=O)Nc3ccc(C#CCCO)cc31)[C@H]2c1ccc(O)cc1	0.218
C=CCOC(=O)[C@H]1[C@@H]2C(=O)O[C@@H](c3ccccc3)[C@@H](c3ccccc3)N2[C@@H](c2ccc(OCCOC(=O)[C@@H]3C[C@@H]4C(=O)N[C@@H](CCCCN(C)C)C(=O)N4[C@@H]3c3ccc(O)cc3)cc2)[C@]12C(=O)Nc1ccc(I)cc12	1.04
CC(C)(C)OC(=O)CC[C@]12N=C(c3ccc(OCCCO)cc3)O[C@H]1c1ccccc1N(CCS(=O)(=O)c1ccccc1)C2=O	1.17
CN(C)C(=O)[C@@]1(Cc2ccccc2CN=[N+]=[N-])N=C(c2ccc(OCCCO)cc2)O[C@H]1c1ccccc1	1.67
